# Data: ChEMBL document CHEMBL4513216, “Probing the Open Global Health Chemical Diversity Library for Multistage-Active Starting Points for Next-Generation Antimalarials” (ACS Infect Dis, 2020)
# About 2,100 (3.2%) of roughly 65,000 compounds showed an effect of 50% or more. The median lay at about -52%. Many of the other results were omitted from the sample, so strong results are more common in it than they were.
# System: Plasmodium falciparum
# Assay: Screen against P. falciparum Asexual Blood Stage (ABS), at 5uM
# Format: functional, Dd2
# Conditions: tested at 5 uM
row,SMILES,INHIBITION [%]
1,COc1cccc(-c2ncc(CN3C[C@H]4CC[C@@H](C3)N(C)C4=O)s2)c1,-211
2,Cc1nc(C)n(CC2CCCN2Cc2nc(-c3cccs3)no2)n1 (stereo unspecified),23.3
3,CSC(C)(C)CNC(=O)NC1CCN(CC2CC2)C1 (stereo unspecified),-35.8
4,O=C1NC(c2ccccc2)=N[C@@]12CC[C@@H]1CN(Cc3ccoc3)C[C@@H]12,59.6
5,Cc1cc(CN2CCOC(Cn3nc(C)cc3C)C2)on1 (stereo unspecified),46.7
6,COCCn1ccnc1CN1CCc2[nH]cnc2C1c1ccccn1 (stereo unspecified),-11.9
7,CC1CCN(CCCNS(=O)(=O)c2cccc(F)c2)CC1,54.9
8,CCc1cnc(N)nc1NCCCn1nc(C)nc1C,-44.2
9,O=C(CN1C[C@@H]2CC[C@H]1CN(Cc1ccccn1)C2)NCc1cccs1,68.4
10,Cn1cc(C2CCCN2Cc2csc(Cc3ccccc3)n2)cn1 (stereo unspecified),13.8
11,Cc1cnn(C2CN(CCOc3cccc(C#N)c3)C2)c1,-128
12,COCCN1CCC(NC(=O)NCC2(c3cccc(F)c3)CC2)C1 (stereo unspecified),-77.2
13,O=C(CCc1ccsc1)N1CCCC(n2cncn2)C1 (stereo unspecified),-152
14,Cc1nc(C2CCCNC2)cc(N(C)CCc2ccccc2)n1 (stereo unspecified),53.5
15,CCOC(=O)CC1(Nc2nc(C)nc3c2cnn3C)CCCCC1,-25.2
16,N[C@H]1CN(S(=O)(=O)c2ccccc2)C[C@@H]1C1CC1,-0.57
17,C/N=C1/c2cc3cc(OC)ccc3n2CCN1Cc1ccccc1,25.3
18,CCC(C)NC(=O)NCCC(=O)N1CCN(c2ccccn2)CC1 (stereo unspecified),-15.2
19,CC(=O)N1CCc2[nH]nc(C(=O)N3CCOCC3)c2C1,-75.4
20,CN(Cc1cn2c(n1)CN(C1CCOCC1)CC2)Cc1ccco1,-29.2
21,Cc1nc(CNCC2CCCN2c2cccnn2)cs1 (stereo unspecified),-34.2
22,CN1C(=O)CN(C(=O)c2ccc(=O)n(C)c2)c2ccccc21,-50.5

row,SMILES,INHIBITION [%]
1,N#Cc1ccc(CNC2CCN(CCc3ccncc3)CC2)cc1,56.7
2,COc1ccc(S(=O)(=O)N2Cc3c(CN(C)C)nn(C)c3C2)cc1,40.7
3,CN(C)c1cc(C(=O)N2CCCCC2)ccn1,-78.5
4,O=C(NCC(O)COc1ccccc1)Nc1nncs1 (stereo unspecified),-50.2
5,CCN1CCC(NC(=O)NCC(O)c2ccc(Cl)c(F)c2)CC1 (stereo unspecified),-34.9
6,CCCN1CCC(c2nc3ccc(NCc4cccnc4)cn3n2)CC1,-28.7
7,CN1CCN(c2ccc3ccc(C(=O)N4CCCO4)cn23)CC1,6.88
8,COc1ccc(CN(Cc2ccsc2)CC2CCCO2)cn1 (stereo unspecified),-101
9,COCCN1CCOCC2(CCCN(Cc3cccc(F)c3)C2)C1 (stereo unspecified),9.71
10,Cc1oc(C)c(C(=O)NCc2cccnc2N(C)C)c1C,-69.8
11,CN(Cc1cncnc1)[C@@H]1CN(Cc2ccco2)C[C@@H]2CCCO[C@@H]21,-7.65
12,NCC1Cc2cc(F)cc(-c3cnccn3)c2O1 (stereo unspecified),19.1
13,CC(C)=CCCC1(C)C=Cc2c(cc(C)n(CCC(=O)O)c2=O)O1 (stereo unspecified),-18.9
14,COCCN1C[C@H]2[C@@H](C1)N(Cc1ccc(C)o1)CC[C@H]2OC,-41.6
15,O=C(N[C@]12CC1CN(C(=O)c1ccco1)C2)c1cccc(F)c1 (stereo partly specified),27.4
16,CC(C)c1n[nH]c(C(=O)Nc2cc[nH]n2)c1Br,-208
17,Cc1cc(C)c(CNC(=O)NCC2CCCO2)c(=O)[nH]1 (stereo unspecified),-64.8
18,COCCNc1ccc(CC2CCCNC2)cn1 (stereo unspecified),-56.2
19,O=C(Cn1cccn1)Nc1ccc(N2CCOCC2)cc1,-6.33
20,c1cnnc(N2CCCC2CNCc2nc(-c3ccoc3)no2)c1 (stereo unspecified),35.2
21,CCCN(C(=O)c1ccccn1)c1nc2c(s1)CCc1c-2cnn1C,38.1
22,CCc1ccc(CN2CCCCC2c2n[nH]cc2-c2cc(C)no2)cc1 (stereo unspecified),33.5

row,SMILES,INHIBITION [%]
1,COCCN(Cc1ccccn1)Cc1sccc1C,-158
2,COc1ccc(CN2CCC3(CC2)CCN(c2ncccn2)CC3)cc1,-85.1
3,Cc1nc(C)n(CC2CCCN2Cc2nc(C)c3ccccc3n2)n1 (stereo unspecified),55
4,Cc1ccsc1CN(CCN(C)C)Cc1ccccn1,58.9
5,CC1(c2ccccc2)CCCN(Cc2nnc(-c3cccnc3)o2)C1 (stereo unspecified),-119
6,Cc1nn(C)c2nc(-c3ccccn3)nc(NCCC3CCCN3C)c12 (stereo unspecified),-35.5
7,CC(=O)N(Cc1ncc(C(C)C)o1)C1CCN(Cc2cc(C)on2)C1 (stereo unspecified),-83.8
8,Cc1cccc(OCc2nnc(SCC3CCCN(C)C3)o2)c1 (stereo unspecified),28.5
9,Cc1ccc(C(C)NC(=O)CSCC(N)=O)cc1 (stereo unspecified),-54.8
10,O=S1(=O)NC(c2ccnc(N3CCOCC3)n2)=Nc2ccccc21,-15.8
11,CCCn1ncc(-c2ccnc(NC3CC(C)(C)NC(C)(C)C3)n2)c1C,67.2
12,CC(=O)N1N=C(COc2ccc3c(c2)OCO3)OC1c1cccc(Cl)c1 (stereo unspecified),-125
13,CN1CCCC1CNC(=O)CCCOc1ccc(I)cc1 (stereo unspecified),59.8
14,CCc1c(C)sc2c1c(N)nc(=O)n2CCCN(C)C,-147
15,CCN(C(=O)CCOC)C(c1ccc(Cl)cc1)c1ccccn1 (stereo unspecified),-56.9
16,Cc1noc(CN(C)CC2CCN(CCO)CC2)n1,-64
17,C[C@@H]1CN(C(=O)c2nc3ccc(Cl)cn3c2-c2ncc[nH]2)C[C@H](C)O1,49.4
18,Cc1cc(S(=O)(=O)N2CCCN3CCCC3C2)ccc1F (stereo unspecified),69.1
19,c1ccc(OCCCNCc2cccs2)nc1,19.1
20,Cc1cc(C(=O)NCc2ccnc(N3CCN(C)CC3)c2)sc1C,-5.05
21,COCC(=O)N1CCCC1c1ccc(C(=O)NCCN2CCCCC2)s1 (stereo unspecified),-139
22,COc1nccnc1-c1cc(NC2CCCC2)nc2[nH]ccc12,18.8

row,SMILES,INHIBITION [%]
1,CCOC(=O)C1CCN(C(=O)CN2CCCC2c2cc(C)no2)CC1 (stereo unspecified),-126
2,Nc1ncccc1C(=O)NCc1cccc(Cl)c1,-96.4
3,O=C1C(N2CC[C@@H](O)C2)CCCN1Cc1cccc(C(F)(F)F)c1 (stereo partly specified),-51.6
4,COc1ccc(C2Nc3cc(Cl)ccc3C3=NCCN32)cc1OC (stereo unspecified),72.2
5,O=C(C1CC1)N1CC[C@H](c2nc3ccccc3o2)C1,50.1
6,Cc1noc(C)c1-c1ccnc(C2CCNCC2)c1,-51.7
7,CCS(=O)(=O)N1CC(=O)N(Cc2ccccc2OC)CC(O)C1 (stereo unspecified),-105
8,CN(C)CC(C)(C)CN1CCC(c2ccnc(-c3cccc(O)c3)c2)C1 (stereo unspecified),69.5
9,Cc1cc(C)c2nc(C)c(C(=O)N3CCC(N4CCCC4)CC3)cc2c1,-39.3
10,Cc1ccc(CN2C(=O)CCC23CCC(NCC2CCOC2)CC3)cc1 (stereo unspecified),-1.23
11,O=C(NCCCN1CCCCCC1=O)c1n[nH]c(=O)c2ccccc12,-16.5
12,CN(C)C(=O)CN1CCC2(COCc3cnc(-c4ccccc4)nc32)C1 (stereo unspecified),-24.6
13,COc1ccc(-c2cccc3c2OC(CN)C3)cc1F (stereo unspecified),62.6
14,Cc1nc(Oc2ccccc2Cl)sc1C(=O)O,-103
15,C[C@@H]1CN(Cc2cc(C3CCCCC3)no2)CC[C@]1(C)O,-6.78
16,COCC(=O)N1CCC2(CC1)CC(COC)N(Cc1ccccn1)C2 (stereo unspecified),-56
17,COCCN(Cc1sccc1C)C(=O)C1CCCN(C(N)=O)C1 (stereo unspecified),-75.6
18,CC1CCCN1C1CCN(C(=O)c2cccc(-c3ccoc3)c2)CC1 (stereo unspecified),53.6
19,CC(Cn1cccn1)NC(=O)NCc1ccc(OC2CCCC2)nc1 (stereo unspecified),-90.4
20,O=S(=O)(C1CC1)N1CCC2(COCc3cnc(NCC4CC4)nc32)C1 (stereo unspecified),-35.7
21,COc1ccc(C2CCCCCN2CCCNS(C)(=O)=O)cc1 (stereo unspecified),59.3
22,Cc1cc(C)cc(CN2CCC3(CC2)CC(Nc2ncccn2)CO3)c1 (stereo unspecified),60.2

row,SMILES,INHIBITION [%]
1,COCCN1C[C@@H]2[C@@H](OC)CCN(Cc3ccc(C)o3)[C@@H]2C1,3.04
2,Cc1oc(C)c(C(=O)NCc2ccccc2S(=O)(=O)N(C)C)c1C,-57.1
3,Cc1cnn(CC2CCN(CC(O)COc3ccc(F)cc3)CC2)c1 (stereo unspecified),-39.2
4,Cn1cccc1C(=O)NCc1ccnc(C2CCCOC2)n1 (stereo unspecified),-162
5,COCC(O)CNC(=O)Nc1ccc(Cl)cc1-n1cccc1 (stereo unspecified),-45.8
6,COc1cccc(CCC(=O)N2CCC[C@@H](N)[C@@H]2c2ccccc2F)c1,68
7,CCOC(=O)N1CCN(c2nc(NC3CC3)c3ccccc3n2)CC1,4.86
8,CCN(CC)C(=O)CN1CCC2(C=Cc3cc(Cl)c(C)cc3O2)CC1,49.3
9,c1c(CN2CCCC2)nc2n1CCN(C1CCOCC1)C2,-103
10,COC[C@]1(O)CCN(C2CCN(c3ccc(F)c(F)c3)CC2)CC1(C)C,63.1
11,CN(C)C(=O)c1cnc2n1CCN(Cc1cccnc1)C2,-6.2
12,CC1CCN(c2nc3c(cnn3-c3ccccc3)c(=O)[nH]2)CC1,-6.59
13,Cc1nc(CN2CCN(C(=O)NC(C)c3cccnc3)CC2)cs1 (stereo unspecified),56.3
14,NC(=O)C1CCN(c2nc3nccc(-c4ccncc4)c3c(=O)[nH]2)CC1,-23
15,O=C1[C@@H]2CC[C@@H](CN(c3ncnc4ccsc34)C2)N1CC1CC1,-85.4
16,CCS(=O)(=O)N1CCCC2(COCCN(c3ccccn3)C2)C1 (stereo unspecified),-1.4
17,O=C(c1ccccc1)N1C[C@@H]2CCCO[C@@H]2[C@H](N2CCCC2)C1,-41.1
18,Cc1nc(CNC2CCN(Cc3ccccc3)C2)sc1C (stereo unspecified),7.17
